Compound activity deposited in PubChem by several laboratories.
CR mimetic SO – reduction of superoxide in aged yeast, primary screen, HTS. S. cerevisiae aged cells, superoxide DHE fluorescence; stronger effect = lower value. superoxide response (% of plate mean), % at 10 µM. 330,000 compounds, 0.18% hits. AID 2690, 2010;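 active = superoxide response under a set limit, about three screen SD below normal, cut at about 65% in these data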;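 also: yeast aged for seven days with compound at 30 °C before DHE staining; 100% = average MFI of all compound-treated wells on the plate with controls excluded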
pCIP destab – p/CIP-EGFP fusion destabilizers, primary screen, fluorescence, F442A cells; Q05BA5; 16 h; decrease of EGFP signal, % at 10 µM; 290,000 compounds, 0.01% hits;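 active = EGFP signal decrease of at least 30% at 10 µM or well 3 SD below plate mean, unless failing retest; inactive = the rest, including hits failing retest or dose response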
beta cell repl – inducers of MIN6 beta-cell proliferation, primary screen, ATP luminescence, uHTS. proliferation, % at 10 µM. MIN6 cells proliferation, ATPlite luminescence, 48 h; cells starved in 0.2% serum; 100% = growth in 10% serum. 330,000 compounds, 0.29% hits;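 active = compounds whose signal lies at least 3.5 SD above the mean of all wells on their plate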;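 also: 0% = DMSO-treated cells in low-serum medium and 100% = 10% serum control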
HSV replic up – enhancers of HSV replication in host cells, fold increase, host cell viability. AID 1956, 2009. HSV replication augmentation in cells. 220,000 compounds, 0.005% hits. maximum fold increase; in the data active = maximum fold increase above about 1.5; tested in PC3 cells
Cardio protect – cardioprotection against H2O2-induced cell death, primary screen, uHTS, H9c2 cells, ATPLite luminescence. 360,000 compounds, 0.63% hits. protection from H2O2 cell death, % at 20 µM. AID 588492, 2011. H9c2 cardiomyocytes, H2O2 injury protection, 2 h;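 active = compounds giving at least 50% protection of heart cells from peroxide-induced death in the single-dose screen, raw or plate-pattern-corrected value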;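 also: 0% = DMSO wells with peroxide and 100% = DMSO wells without peroxide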
V-ATPase pHluor – regulators of yeast V-ATPase proton pumping, primary screen, pHLuorin cytosolic pH fluorescence. S. cerevisiae. response, % at 10 µM. 350,000 compounds, 0.37% hits; in the data active = response mostly above about 7.3%, no sharp cut-off; inactive = mostly below about 5.4%; also: actives read high
V-ATPase pH SP – yeast V-ATPase proton pumping modulators, confirmation, S. cerevisiae, pH-sensitive GFP, second cherry-pick; shares compounds with V-ATPase pHluor; S. cerevisiae pHLuorin cytosolic pH, V-ATPase proton transport; response, % at 10 µM; 980 compounds, 2% hits; AID 602197, 2012; in the data active = response above about 24%;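 also: plate controls were vehicle wells for no effect and positive control wells for full effect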
An asterisk follows results filed as active; i = inactive; ? = inconclusive; / = not tested or not shown. Only some compounds are listed: those with a hit (about 1.4% of all), similar ones and a draw of the others.

SMILES	CR mimetic SO	pCIP destab	beta cell repl	HSV replic up	Cardio protect	V-ATPase pHluor	V-ATPase pH SP
O=C(O)c1ccc(CS(=O)(=O)Cc2ccccc2F)o1	104	-17	-1	i	3	9.0*	0
Cc1ccccc1N(CC(=O)Nc1ccc(F)cc1)S(C)(=O)=O	84	-8	0	i	4	-4	/
CCCCCn1nc(C(=O)N(CCOC)c2c(N)n(CCCC)c(=O)[nH]c2=O)c2ccccc2c1=O	91	/	1	/	-1	13*	-2
Cc1nn(-c2ccccc2)c(Cl)c1/C=C1\C(=O)N(C)C(=S)N1C	108	-4	4	i	2	47*	2
CCN(CC)c1ccc(C2C(C(=O)Nc3ccccn3)=C(C)NC3=C2C(=O)CC(C)(C)C3)cc1 (configuration not stated)	111	0	2	i	0	17*	-1
COc1ccc(N2C(=NC(=O)C3CCCCC3)SC3CS(=O)(=O)CC32)cc1 (configuration not stated)	86	0	1	/	-1	8.0*	1
Cc1nn(CC#N)c(=O)n1-c1ccc(Cl)cc1	100	-12	0	i	-5	1	-4
Cc1cc(C(=O)OCC(=O)Nc2sc3c(c2C#N)CCC(C)C3)c2ccccc2n1 (configuration not stated)	127	3	0	i	-3	13*	-3
CN(C)C(CNC(=O)c1ccc(C(F)(F)F)cc1)c1ccco1 (configuration not stated)	94	8	-5	/	1	-1	/
COc1ccc(S(=O)(=O)N2CCCC2)cc1OC	101	-6	-2	/	4	-1	/
Cc1ccc(S(=O)(=O)N(CC(O)CN2C(=O)NC(C)(C)C2=O)c2cccc(C)c2)cc1 (configuration not stated)	93	-6	1	i	2	-3	/
Cc1cc(NC(=O)c2ccc(C)c([N+](=O)[O-])c2)no1	110	-5	2	i	15	3	/
CCOC(=O)c1n[nH]c2ccccc12	111	0	0	/	1	4	-4
NC(=O)c1cc(S(=O)(=O)N2CCCC2)ccc1OCCOc1ccccc1	140	/	-1	/	1	3	/
COc1ccc(/C=C/C(=O)Nc2cc(C)nn2-c2nc3ccccc3[nH]2)cc1	117	2	-5	i	-7	16*	-1
COc1ccc(C(=O)CCC(=O)NC2=NCCS2)cc1	97	-8	-3	/	1	2	-3
C[C@H](c1ccccc1)n1nnc(COCc2ccccc2)c1C#CCOCc1ccccc1	104	-14	-7	i	-9	9.9*	1
CC1CCN(S(=O)(=O)N2CCC(C(=O)NCc3ccc(F)cc3Cl)CC2)CC1	/	/	/	/	-10	/	/
CCN(CC(=O)Nc1ccc(NC(C)=O)cc1)C(=O)c1cc(C)on1	105	/	5	/	-2	10*	1
O=C1NCCN/C1=C\C(=O)c1ccc(F)cc1	108	-3	-1	i	0	-2	3
O=C(c1ccc([N+](=O)[O-])o1)N1CCN(c2nc3c(F)cc(F)cc3s2)CC1	111	/	-7	/	0	31*	40*
CC1(C)CC(=O)C(C=Nc2cc(C(=O)c3ccccc3)ccc2N)=C(O)C1	98	-15	-1	?	17	0	/
CCOc1ccc(NC(=O)/C(C#N)=C/c2cn(CC(=O)O)c3ccccc23)cc1	101	-8	-4	/	3	7.1*	-1
N#Cc1c(C(F)(F)F)cc(-c2cccs2)nc1SCc1cccnc1	101	-20	-1	i	-12	7.7*	-27
Cc1n[nH]c(C)c1CS(=O)(=O)c1ccccc1	100	9	-3	i	1	7.3*	1
SMILES	CR mimetic SO	pCIP destab	beta cell repl	HSV replic up	Cardio protect	V-ATPase pHluor	V-ATPase pH SP
CC(C)c1ccc(N(CC(=O)NC2CCCC2)C(=O)CCC(=O)Nc2ccccn2)cc1	97	-5	-3	/	3	15*	-1
CCOC(=O)c1cnc2c(C)cccc2c1NCCc1ccc(OC)c(OC)c1	96	-7	3	i	-9	-1	/
O=C1OCCC1Sc1nnc(-c2ccccc2)o1 (configuration not stated)	106	-3	3	i	16	-1	-3
O=C(Nc1nnc(-c2ccc3c(c2)CCCC3)o1)c1ccccc1Cl	134	-2	-6	i	47	2	/
COc1ccccc1N1CCN(Cc2ccc(O)c3ncccc23)CC1	89	-20	-6	i	37	0	/
CCc1nn(CC(=O)N2CCCCCC2)c(=O)c2cc3ccccc3n12	91	11	0	/	3	13*	1
CCCCNC(=O)c1onc(CSc2ccccn2)c1C(=O)NCCCC	94	/	-2	i	-1	0	/
O=C(c1ccccc1)N1CCN(CC(O)COCC2CC=CCC2)CC1 (configuration not stated)	98	-2	0	i	1	0	/
CN(C)C(CNC(=O)c1ccc(S(=O)(=O)Nc2cccc(C(F)(F)F)c2)cc1)c1ccco1 (configuration not stated)	94	/	3	/	-7	10*	2
O=C(CSc1n[nH]c(=O)[nH]c1=O)Nc1c(Cl)cc(Cl)cc1Cl	117	/	-1	/	-4	13*	-1
Cc1nn(-c2ccc(F)cc2)c(C)c1/C=C/C(=O)N1CCNC(=O)C1	85	2	-3	i	-9	9.3*	0
CC(C)(Oc1ccc(Cl)cc1)C(=O)NCc1ccc(S(N)(=O)=O)cc1	96	-16	0	i	-2	-3	/
Cc1cccc(C(=O)N(NC(=O)Oc2ccccc2)C(C)(C)C)c1	118	3	0	i	3	6.9*	-4
CCOc1ccc(C(=O)c2cc([N+](=O)[O-])ccc2Cl)cc1	98	-10	-2	i	-12	-1	/
O=C(Nc1ccccc1OC(=O)c1ccccc1)c1ccccc1	/	/	/	/	2	15*	4
C=CCN(Cc1nc(-c2ccccc2)no1)C(=O)c1ccco1	88	-4	0	/	-1	-2	/
COc1cc(C(=O)Oc2ccccc2/C=N/NC(=O)c2ccc(Cl)cc2)cc(OC)c1OC	96	-6	0	i	33	-2	/
Cc1ccc(S(=O)(=O)Cn2nnnc2C(CC(C)C)N2CCN(c3ccccc3)CC2)cc1 (configuration not stated)	102	4	-2	i	-3	1	/
O=C(CSc1nnc(-c2ccccc2)o1)NC1CCS(=O)(=O)C1 (configuration not stated)	92	-9	0	i	10	3	3
